# Tau fluor counter – counter-screen for tau fibril formation inhibitors; Potency, µM (series often up to 57.7 µM), for inactives: at the highest dose activity change, negative = decrease; tau K18 P301L Alexa594 fluorescence, heparin fibrillization; actives 0.93% (n = 280,000); note: potency is the fitted concentration of half-maximal effect; nearly all actives have a fitted effect of over 55% in size
#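 Human K18 P301L tau (15 uM unlabeled plus 0.24 uM Alexa 594-labeled, final) in 100 mM sodium acetate pH 7 was mixed with compound and 20 uM heparin and incubated 6 hr at 37 C.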
# KDM4E inh – blocks human JMJD2E demethylase activity | B2RXH2 | JMJD2E catalytic domain, FDH-coupled NADH fluorescence (FDH is formaldehyde dehydrogenase) | Potency, µM (titrated, usually from 57.1 µM), for inactives: at the highest dose activity change, negative = inhibition, usual class: inhibitors | actives 1.6% (n = 230,000) | AID 2147; active = well fitted inhibition curve with a large enough effect, not every such curve was filed as active; inconclusive = small, poorly fitted or top-dose-only effect, or another doubt; inactive = no such curve, though single readings can be large or run the other way;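 note: potency is the fitted concentration of half-maximal effect; 0% = wells with enzyme and -100% = buffer wells without enzyme; nearly all actives have a fitted effect of over 50% in size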
# Target sequence (B2RXH2 1-337 limits assumed): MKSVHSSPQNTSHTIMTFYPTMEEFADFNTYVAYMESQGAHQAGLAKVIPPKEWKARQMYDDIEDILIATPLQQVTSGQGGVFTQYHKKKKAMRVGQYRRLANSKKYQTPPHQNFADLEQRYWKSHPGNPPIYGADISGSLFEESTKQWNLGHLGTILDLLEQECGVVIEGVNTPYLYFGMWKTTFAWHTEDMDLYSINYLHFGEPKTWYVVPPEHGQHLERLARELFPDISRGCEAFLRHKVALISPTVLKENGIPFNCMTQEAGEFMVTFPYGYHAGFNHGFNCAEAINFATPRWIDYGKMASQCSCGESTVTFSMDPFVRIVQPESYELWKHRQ
# FBPA coupling cs – counter-screen for Giardia aldolase inhibitors: coupling enzyme system; coupling enzyme system counterscreen, AmpLite Red fluorescence; AID 2472; activity change, negative = inhibition, % at 58.2 µM, hits read low; actives 0.67% (n = 290,000); in the data active = activity change below about -30%
#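 Final compound at 57.5 uM, incubated 10 min at RT with coupling enzyme reagent (glyceraldehyde-3-phosphate), then 20 min with substrate and AmpLite Red detection. Fluorescence read at 525/598 nm; tests interference with the coupling assay, not aldolase inhibition.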
# Tau ThT inhib – tau fibrillization inhibition (ThT binding) | Potency, µM (top dose mostly 57.4 µM), inactives show at the highest dose activity, negative = inhibition, most hits filed as inhibitors | actives 2.1% (n = 270,000) | recombinant tau K18 P301L (four-repeat tau fragment), heparin-induced fibrillization, ThT fluorescence | P10636; note: potency is the fitted concentration of half-maximal effect; nearly all actives have a fitted effect of over 55% in size
# Target sequence (P10636 561-689 P618L limits assumed): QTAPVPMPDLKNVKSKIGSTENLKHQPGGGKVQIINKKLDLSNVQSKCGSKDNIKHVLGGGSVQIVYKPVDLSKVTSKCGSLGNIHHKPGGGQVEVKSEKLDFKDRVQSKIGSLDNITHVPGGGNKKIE
#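 Tau K18 P301L fragment (15 uM unlabeled plus 0.24 uM Alexa 594-labeled) in 100 mM sodium acetate pH 7 with compound, fibrillization induced by 20 uM heparin for 6 hr at 37 C. Thioflavin T (30 uM) added, fluorescence read after 1 hr (ex 450, em 510 nm).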
# Tau FP inhib – tau fibrillization inhibition (FP) | K18 P301L tau heparin fibrillization, Alexa594 FP, 6 h | P10636 | actives 0.39% (n = 280,000) | Potency, µM (highest dose often 57.7 µM), inactives show at the highest dose activity, negative = inhibition, most hits filed as inhibitors; note: potency is the fitted concentration of half-maximal effect; nearly all actives have a fitted effect of over 55% in size
#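 Read-out: fluorescence polarization of Alexa 594-labeled tau (0.24 uM), 555 nm excitation, 632 nm emission. Mixtures held 15 uM unlabeled K18 P301L, compound and 20 uM heparin, pH 7 acetate buffer, incubated 6 hr at 37 C.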
# Sfp PPTase inh – Sfp phosphopantetheinyl transferase inhibition. Q9F4F7. Biochemical Sfp PPTase activity, qHTS. Potency, µM, for inactives: largest response in the series, negative = inhibition, actives largely listed as inhibitors. actives 3.5% (n = 310,000);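 note: the enzyme is Sfp with the accession as filed and its product quenches rhodamine fluorescence; potency is the fitted concentration of half-maximal effect; 0% = enzyme reaction without inhibitor and -100% = no enzyme wells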
#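 After 15 min at room temperature with compound, 15 nM Sfp received 5 uM rhodamine-CoA plus 12.5 uM BHQ-2-ybbR (50 mM Hepes pH 7.6, 10 mM MgCl2). Rate came from the fluorescence difference over 30 min, ex 525/em 598 nm.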
# The depositor's hits bear a star; ? = inconclusive; . = no result shown; [ ] = dose if it differs, or a comment. Only some compounds are listed: those with a hit (about 5.3% of all), similar ones and a draw of the others. Unless noted, calls come from the whole dose curve; as a rule, active = well fitted curve in the direction sought with a large enough effect; inconclusive = small, poorly fitted or top-dose-only effect, or another doubt; inactive = no such curve, though single readings can be large; an effect the other way counts as inactive or inconclusive. Unless noted, % is set by controls: 0 for no effect and ±100 for the full control effect.
SMILES,Tau fluor counter,KDM4E inh,FBPA coupling cs,Tau ThT inhib,Tau FP inhib,Sfp PPTase inh
CCCCc1nc2c(c3c1C[C@H](C)OC3)CN(S(=O)(=O)c1ccccc1C(=O)OC)CC2,-6%[11.6 µM],3%[11.4 µM],-1,4%[11.5 µM],6%[11.6 µM],-22%
COCCn1c(=O)c(C)nc2cnc(N3CCN(C)CC3)nc21,.,.,1,.,.,12%
O=C(COc1ccc2ccccc2c1)NC1CC(=O)N(c2cccc(F)c2)C1 (stereo not given),-21%,.,.,-14%,-7%,.
Cc1cc(C)c2c(n1)nn1c(C)c(CCC(=O)NCc3ccccc3Cl)c(C)nc21,10%,.,.,?,8%,.
Cc1cc(N(CCO)CCO)ccc1N=Nc1cc(F)ccc1F,?,0%,0,10µM*,14%,-5%
O=S1(=O)c2ccccc2N=NN1Cc1ccc(Cl)c(Cl)c1,-20%,-4%,-10,?,-9%,56µM*
CCCCC1=CC2=C(OC(C)=O)C(=O)C(C)(OC(=O)C3CCCC3)C(=O)C2=CO1 (stereo not given),?,-24%,0,28µM*,?,-13%
CCOCCCNC(=O)/C(C#N)=C/c1cc(OC)c(O)c([N+](=O)[O-])c1,-11%,?,-4,14µM*,10%,-24%
CCOC(=O)c1c(NC(=S)Nc2ccccc2)sc2c1CC(C)(C)SC2,-24%,1%,1,?,-7%,-21%
O=C(C1=C(O)C(=O)N(c2ncccn2)C1c1cccc(Cl)c1)c1ccco1 (stereo not given),-8%,?,-6,?,-5%,56µM*
CCOC(=O)C1(C)/C(=N/Nc2ccccc2OC)C(=O)C(=O)N1c1ccccc1 (stereo not given),-15%,25µM*,-7,16µM*,-11%,-23%
Cc1ccc(N(CC(C)C)S(=O)(=O)c2nnc(NC(=O)c3cccs3)s2)cc1,-14%,.,.,-2%,-9%,.
COc1ccc(-c2[nH]c3ccccc3c2SCCNC(=O)c2cc(OC)c(OC)c(OC)c2)cc1,7.1µM*[quencher],.,.,?,13%,.
COc1ccc(-c2nc3c(c(SCC(=O)N4CCCCC4)n2)Cc2c(CO)cnc(C)c2O3)cc1,7%,.,.,?,-9%,.
COc1ccccc1CN(Cc1cc2cc(C)cc(C)c2[nH]c1=O)Cc1nnnn1CC1CCCO1 (stereo not given),-5%,-10%,-1,-12%,3%,-3%
Cc1cc(C)n2nc(/C(C#N)=C/c3ccccn3)c(C#N)c2n1,?,?,-3,22µM*,?,16%
O=c1c2c3c(sc2[nH]c(=S)n1Cc1ccco1)CCC3,-16%,0%,-2,?,-13%,50µM*
COC(=O)CSC1=C(C#N)C(=O)NC2(CCCCC2)S1,-6%,?,6,?,?,25µM*
CCN(CC)CCN(C(=O)c1cc2ccccc2cc1OC)c1nc2ccc(OC)cc2s1,.,.,-1,.,.,50µM*
CCN(CCCNC(=O)c1cc2cc3cc(OC)ccc3nc2s1)c1cccc(C)c1,4µM*[quencher],.,.,?,9%,.
CN1C(=O)/C(=C2\SC(=S)N(CC3CCCO3)C2=O)c2ccccc21 (stereo not given),-16%,6%,0,-12%,6%,19%
CC1=CC2=NC(=O)/C(=C/c3cccn3Cc3ccccc3)C(=N)N2O1,-30%,-5%,-1,?,-10%,-8%
COc1ccccc1OCCNc1cc(N2CCCCC2)ccc1[N+](=O)[O-],-22%,6%,2,?,12%,-5%
CCOc1ccc(C(=O)NN2C(=O)C3C4C=CC(O4)C3C2=O)cc1 (stereo not given),-3%,5%,2,-12%,-8%,28µM*
CCOC(=O)c1cnc(SCC(=O)c2ccccc2)nc1N,-10%,2%,4,-11%,-4%,45µM*
SMILES,Tau fluor counter,KDM4E inh,FBPA coupling cs,Tau ThT inhib,Tau FP inhib,Sfp PPTase inh
COC(=O)c1[nH]c2ccc(Cl)cc2c1NC(=O)CN1CCc2cc(OC)c(OC)cc2C1,18µM*[quencher],?,1,?,3%,-23%
Cc1ccccc1NS(=O)(=O)c1cc(C(=O)Nc2cccc([N+](=O)[O-])c2)ccc1C,14µM*[quencher],-3%,1,?,-13%,?
Cc1cccc(-n2c(C)cc(/C=C3\C(=N)N4N=C(CC(C)C)SC4=NC3=O)c2C)c1,8%,?,-3,1%,?,8%
Cc1cccc(NC(=S)N/N=C/c2c[nH]c3ccccc23)c1,8.9µM*[quencher],?,1,16µM*,?,1%
Cc1ccc(C)c(N(C)S(=O)(=O)c2ccc3[nH]cc(C(=O)NC4CCCC4)c(=O)c3c2)c1,?,.,.,5%,16µM*,.
O=C(O)c1cccc(S(=O)(=O)Nc2ccc3[nH]c(=O)[nH]c3c2)c1,?,-23%,-25,?,-12%,6%

# Screening results deposited in PubChem by National Center for Advancing Translational Sciences (NCATS).
